# Assay results taken from PubChem BioAssay (NCATS).
# Results filed as inconclusive are left out. Entries that show only a call come without a potency. Activity calls are given as the source filed them. Unless noted, the call rests on the fitted dose curve.
# What was measured:
# [1] = qHTS for Inhibitors of the Functional Ribonucleoprotein Complex (vRNP) of Lassa (LASV) Arenavirus: LASV Primary Screen - GLuc reporter signal (AID 1347082; calls by dose curve; tested in HEK293 reporter line; further: nearly all actives have a fitted effect of over 60% in size; further: potency means the concentration at half of the fitted maximal effect)
# [2] = qHTS for Inhibitors of the Functional Ribonucleoprotein Complex (vRNP) of Lassa (LASV) Arenavirus: Viability assay - alamar blue signal for LASV Primary Screen (AID 1347083; calls by dose curve; tested in HEK293 reporter line; further: nearly all actives have a fitted effect of over 80% in size; further: potency means the concentration at half of the fitted maximal effect)
# [3] = qHTS for Inhibitors of the Functional Ribonucleoprotein Complex (vRNP) of Lymphocytic Choriomeningitis Arenaviruses (LCMV): Viability assay - alamar blue signal for LCMV Primary Screen (AID 1347085; calls by dose curve; tested in HEK293 reporter line; further: nearly all actives have a fitted effect of over 80% in size; further: potency means the concentration at half of the fitted maximal effect)
# [4] = biological target: Nucleoprotein (Lymphocytic choriomeningitis virus (strain Armstrong)) (UniProt P09992); assay: qHTS for Inhibitors of the Functional Ribonucleoprotein Complex (vRNP) of Lymphocytic Choriomeningitis Arenaviruses (LCMV): LCMV Primary Screen - GLuc reporter signal (AID 1347086); further: nearly all actives have a fitted effect of over 70% in size; further: potency means the concentration at half of the fitted maximal effect
# Chain of Nucleoprotein (Lymphocytic choriomeningitis virus (strain Armstrong)) (P09992 whole entry, looked up): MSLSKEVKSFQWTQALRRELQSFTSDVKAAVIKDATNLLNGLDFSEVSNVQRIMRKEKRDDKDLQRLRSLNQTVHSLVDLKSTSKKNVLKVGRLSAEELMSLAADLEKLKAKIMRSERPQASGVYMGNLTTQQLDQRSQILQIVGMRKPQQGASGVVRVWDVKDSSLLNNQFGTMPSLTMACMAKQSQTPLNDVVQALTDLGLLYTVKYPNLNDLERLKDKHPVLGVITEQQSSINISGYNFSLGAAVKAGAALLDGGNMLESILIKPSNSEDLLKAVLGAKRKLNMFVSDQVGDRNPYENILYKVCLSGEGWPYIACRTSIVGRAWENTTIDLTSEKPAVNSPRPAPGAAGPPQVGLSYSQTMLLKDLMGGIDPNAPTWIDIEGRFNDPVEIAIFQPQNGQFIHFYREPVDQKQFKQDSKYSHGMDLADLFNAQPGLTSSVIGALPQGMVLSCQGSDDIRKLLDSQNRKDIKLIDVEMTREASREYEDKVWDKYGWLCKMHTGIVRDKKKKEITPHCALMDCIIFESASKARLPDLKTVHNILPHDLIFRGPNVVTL
# [5] = Cytotoxicity counterscreen for inhibitors of SARS-CoV-2 cell entry (AID 1645845); further: nearly all actives have a fitted effect of over 50% in size
# How it was run: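 Counterscreen run in the same HEK293-ACE2 line as the pseudotyped-particle entry assay, without particles. Viability after 48 h at 37 C was read as ATP luminescence, scaled between cell-containing and cell-free wells.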
# [6] = Primary qHTS to identify inhibitors of SARS-CoV-2 cell entry (AID 1645846); settings: activity change, negative = inhibition: at 57.1 µM (top of the series) unless noted; further: nearly all actives have a fitted effect of over 45% in size; further: potency means the concentration at half of the fitted maximal effect
# How it was run: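 Inhibition of spike-mediated entry was scored in human ACE2-transfected Expi293F cells. Particles were MLV-pseudotyped with Wuhan-Hu-1 S carrying a 19-aa C-terminal deletion; signal was luciferase after two days, scaled between spike PP and fusion-protein-free PP.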
# [7] = biological target: Alpha-galactosidase (Coffea arabica) (UniProt Q42656); assay: Counterscreen for Glucocerebrosidase Inhibitors: qHTS Assay for Coffee Bean alpha-Galactosidase at pH 4.5 (AID 957; active means well fitted curve in the direction sought with a large enough effect; an effect the other way counts as inactive or inconclusive)
# Chain of Alpha-galactosidase (Coffea arabica) (Q42656 whole entry, looked up): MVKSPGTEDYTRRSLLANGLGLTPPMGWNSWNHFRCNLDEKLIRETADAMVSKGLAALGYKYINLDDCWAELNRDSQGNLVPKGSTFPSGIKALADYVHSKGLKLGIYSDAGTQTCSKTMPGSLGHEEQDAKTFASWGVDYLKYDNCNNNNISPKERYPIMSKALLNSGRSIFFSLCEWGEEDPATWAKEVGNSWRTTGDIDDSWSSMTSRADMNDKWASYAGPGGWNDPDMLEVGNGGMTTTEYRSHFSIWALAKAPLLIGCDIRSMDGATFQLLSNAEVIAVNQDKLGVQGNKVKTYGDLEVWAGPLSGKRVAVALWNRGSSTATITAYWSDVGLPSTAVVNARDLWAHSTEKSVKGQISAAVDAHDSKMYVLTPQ
# How it was run: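 Enzyme is added first (2 nM final), then compounds titrated from 0.7 nM to 77 uM, then 80 uM 4-methylumbelliferyl alpha-D-galactopyranoside; after 20 min at room temperature a pH 10 NaOH/glycine stop precedes fluorescence reading at 365/440 nm.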
# [8] = biological target: Alpha-galactosidase (Coffea arabica) (UniProt Q42656); assay: Counterscreen for Glucocerebrosidase Inhibitors: qHTS Assay for Coffee Bean alpha-Galactosidase at pH 5.9 (AID 998; active means well fitted curve in the direction sought with a large enough effect; an effect the other way counts as inactive or inconclusive)
# How it was run: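 Enzyme 2 nM + cpd (0.7 nM–77 uM titration) + 4-MU-alpha-Gal 80 uM, pH 5.9 citrate/Tween-20, RT 20 min, NaOH/glycine stop pH 10, fluor 365/440. Normalized to no-enzyme and full-activity controls; Hill-fit AC50.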
# [9] = Validation screen for inhibitors of Lassa infection (AID 463096)
# [10] = Inducers of the Endoplasmic Reticulum Stress Response (ERSR) in human glioma: Validation (AID 504836; active means well fitted curve in the direction sought with a large enough effect; an effect the other way counts as inactive or inconclusive)
# How it was run: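 Stably transfected U87-MG glioma cells carrying a GRP78-based luciferase sensor; 16 h compound incubation. Luminescence end-point read 10 min after Bright-Glo addition at room temperature.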
# [11] = biological target: M-phase phosphoprotein 8 (Homo sapiens) (UniProt Q99549); assay: qHTS Validation Assay for Inhibitors for MPP8 Chromodomain Interactions with Methylated Histone Tails (AID 488949; active means well fitted curve in the direction sought with a large enough effect; an effect the other way counts as inactive or inconclusive; further: nearly all actives have a fitted effect of over 55% in size; further: potency means the concentration at half of the fitted maximal effect;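 on activity change, negative = inhibition: 50 nM MPP8 with 50 nM peptide preformed then compounds added for 30 min; AlphaScreen signal from MPP8 chromodomain bound to biotinylated H3K9me3 peptide; top concentration of the series differs between compounds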)
# Chain of M-phase phosphoprotein 8 (Homo sapiens) (Q99549 whole entry, looked up): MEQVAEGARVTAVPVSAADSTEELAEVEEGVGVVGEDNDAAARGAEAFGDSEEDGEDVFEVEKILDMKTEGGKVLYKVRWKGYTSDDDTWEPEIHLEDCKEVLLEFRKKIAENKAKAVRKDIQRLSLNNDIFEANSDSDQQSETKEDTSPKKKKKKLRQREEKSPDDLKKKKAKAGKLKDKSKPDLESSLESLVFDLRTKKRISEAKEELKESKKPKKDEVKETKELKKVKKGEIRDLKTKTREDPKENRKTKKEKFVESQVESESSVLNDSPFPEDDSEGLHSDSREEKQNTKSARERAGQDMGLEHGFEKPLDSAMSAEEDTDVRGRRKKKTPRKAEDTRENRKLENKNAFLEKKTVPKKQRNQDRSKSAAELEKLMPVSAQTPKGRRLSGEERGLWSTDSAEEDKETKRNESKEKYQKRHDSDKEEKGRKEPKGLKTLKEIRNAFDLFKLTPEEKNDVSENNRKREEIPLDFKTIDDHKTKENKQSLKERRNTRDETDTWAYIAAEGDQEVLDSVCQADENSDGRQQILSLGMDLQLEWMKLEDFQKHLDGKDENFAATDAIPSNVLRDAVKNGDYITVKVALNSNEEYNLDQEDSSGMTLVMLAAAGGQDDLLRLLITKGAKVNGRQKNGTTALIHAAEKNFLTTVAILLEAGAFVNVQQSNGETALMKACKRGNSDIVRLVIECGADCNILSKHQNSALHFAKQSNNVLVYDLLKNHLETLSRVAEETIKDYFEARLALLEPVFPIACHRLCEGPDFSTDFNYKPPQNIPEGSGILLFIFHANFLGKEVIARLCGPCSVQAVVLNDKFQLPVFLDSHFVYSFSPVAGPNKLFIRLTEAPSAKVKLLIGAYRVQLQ
# How it was run: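 50 nM MPP8 + 50 nM b-H3K9me3 peptide, PBS pH 7.4/0.01% Tween-20, 30 min RT; + cpd 30 min RT; + AlphaScreen donor/Ni-chelate acceptor beads 10 ug/mL final, 30 min dark; luminescence read.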
# [12] = qHTS assay for small molecule agonists of the antioxidant response element (ARE) signaling pathway measured by Nrf2-dependant transcriptional activity - cell viability counter screen (AID 720653; active means well fitted curve in the direction sought with a large enough effect in the repeat runs; an effect the other way counts as inactive or inconclusive; further: potency means the concentration at half of the fitted maximal effect); settings: ARE-bla HepG2 viability, CellTiter-Glo ATP luminescence, 16 h; max response: stronger effect = lower value
# How it was run: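 ARE-bla HepG2 cells treated with compounds for 16 h at 37C; this counter screen measures viability as intracellular ATP by CellTiter-Glo luminescence after 30 min at room temperature.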
# [13] = biological target: Nuclear receptor subfamily 1 group I member 3 (Homo sapiens) (UniProt Q14994); assay: Primary qHTS for antagonist of constitutive androstane receptor (CAR) against the NCATS DSHEA and TCM libraries (AID 1794836; active means well fitted curve in the direction sought with a large enough effect; an effect the other way counts as inactive or inconclusive;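 further: HepG2 cells stably expressing hCAR with CYP2B6 luciferase reporter stimulated by CITCO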)
# Chain of Nuclear receptor subfamily 1 group I member 3 (Homo sapiens) (Q14994 whole entry, looked up): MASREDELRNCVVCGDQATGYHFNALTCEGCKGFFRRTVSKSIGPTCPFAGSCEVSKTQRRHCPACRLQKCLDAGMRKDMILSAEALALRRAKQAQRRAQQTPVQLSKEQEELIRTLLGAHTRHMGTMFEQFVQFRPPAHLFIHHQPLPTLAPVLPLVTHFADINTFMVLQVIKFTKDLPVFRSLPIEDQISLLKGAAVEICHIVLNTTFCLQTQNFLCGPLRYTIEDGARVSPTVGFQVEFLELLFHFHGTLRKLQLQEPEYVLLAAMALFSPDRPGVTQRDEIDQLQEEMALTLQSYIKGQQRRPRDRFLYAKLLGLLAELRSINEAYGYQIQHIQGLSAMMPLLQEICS
# How it was run: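 HepG2-CYP2B6-hCAR cells, attached 5 h, given compounds plus CITCO agonist […], incubated 24 h at 37 C. Luciferase luminescence read, multiplexed with CellTiter-Fluor viability (Ex/Em 405/540 nm).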
# [14] = biological target: Cytochrome P450 3A4 (Homo sapiens) (UniProt P08684); assay: qHTS Assay for Activators of Cytochrome P450 3A4 (AID 885; active means well fitted curve in the direction sought with a large enough effect; an effect the other way counts as inactive or inconclusive; further: nearly all actives have a fitted effect of over 65% in size)
# Chain of Cytochrome P450 3A4 (Homo sapiens) (P08684 whole entry, looked up): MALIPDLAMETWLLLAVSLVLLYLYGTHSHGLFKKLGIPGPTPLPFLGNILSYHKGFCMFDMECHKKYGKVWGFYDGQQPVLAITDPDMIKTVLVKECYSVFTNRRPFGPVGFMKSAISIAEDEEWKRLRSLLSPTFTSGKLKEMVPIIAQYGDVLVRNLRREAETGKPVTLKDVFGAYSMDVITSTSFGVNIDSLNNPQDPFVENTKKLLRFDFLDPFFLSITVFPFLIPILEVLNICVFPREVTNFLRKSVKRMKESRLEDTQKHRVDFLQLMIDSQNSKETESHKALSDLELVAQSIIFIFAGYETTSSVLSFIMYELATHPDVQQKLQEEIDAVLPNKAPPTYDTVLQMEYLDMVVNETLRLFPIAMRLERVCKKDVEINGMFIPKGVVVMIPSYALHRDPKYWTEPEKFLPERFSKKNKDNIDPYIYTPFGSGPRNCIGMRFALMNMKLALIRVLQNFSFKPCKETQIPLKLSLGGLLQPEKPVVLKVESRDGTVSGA
# How it was run: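 Luminescent readout of luciferin formed from 25 uM Luciferin-PPXE (KM level) by 20 nM CYP3A4 in 200 mM KPO4, with 60 min NADPH-driven reaction at room temperature after 10 min compound exposure. Ketoconazole (57 uM) defined 100% inhibition.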
# [15] = MultiTox-Fluor Cytotoxicity Assay - LYMP1-003 - Dead Cells (AID 961; active means well fitted curve in the direction sought with a large enough effect; an effect the other way counts as inactive or inconclusive; further: potency means the concentration at half of the fitted maximal effect; nearly all actives have a fitted effect of over 70% in size)
# How it was run: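 Dead-cell protease release, detected as bis-AAF-R110 fluorescence at 485/520 nm, was measured in LYMP1-003 cells after 16 h compound treatment at 37 C. AC50 values came from Hill-modeled qHTS curves normalized to DMSO (0%) and 15 uM tetraoctylammonium bromide (100%).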
# [16] = Cell Viability - LYMP1-003 - Assay at 40 hr (AID 964; active means well fitted curve in the direction sought with a large enough effect; an effect the other way counts as inactive or inconclusive; further: potency means the concentration at half of the fitted maximal effect; nearly all actives have a fitted effect of over 60% in size)
# How it was run: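 Luminescent ATP signal (CellTiter-Glo) served as the viability read-out after 40 hr compound treatment of human lymphoblastoid LYMP1-003 cells at 37 C. Decreases in ATP were fitted with the Hill equation to give AC50.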
# [17] = Cell Viability - LYMP1-002 - Assay at 40 hr (AID 994; active means well fitted curve in the direction sought with a large enough effect; an effect the other way counts as inactive or inconclusive; further: potency means the concentration at half of the fitted maximal effect; nearly all actives have a fitted effect of over 60% in size)
# How it was run: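 Cells are plated at 2500 per well and rested 5 hr at 37 C. Compounds are added and incubated 40 hr at 37 C. CellTiter-Glo reagent is added for 30 min at room temperature before luminescence is read.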
# [18] = biological target: Peroxisome proliferator-activated receptor delta (Homo sapiens) (UniProt Q03181); assay: qHTS assay for small molecule agonists of peroxisome proliferator-activated receptor delta signaling (AID 588534)
# Chain of Peroxisome proliferator-activated receptor delta (Homo sapiens) (Q03181 whole entry, looked up): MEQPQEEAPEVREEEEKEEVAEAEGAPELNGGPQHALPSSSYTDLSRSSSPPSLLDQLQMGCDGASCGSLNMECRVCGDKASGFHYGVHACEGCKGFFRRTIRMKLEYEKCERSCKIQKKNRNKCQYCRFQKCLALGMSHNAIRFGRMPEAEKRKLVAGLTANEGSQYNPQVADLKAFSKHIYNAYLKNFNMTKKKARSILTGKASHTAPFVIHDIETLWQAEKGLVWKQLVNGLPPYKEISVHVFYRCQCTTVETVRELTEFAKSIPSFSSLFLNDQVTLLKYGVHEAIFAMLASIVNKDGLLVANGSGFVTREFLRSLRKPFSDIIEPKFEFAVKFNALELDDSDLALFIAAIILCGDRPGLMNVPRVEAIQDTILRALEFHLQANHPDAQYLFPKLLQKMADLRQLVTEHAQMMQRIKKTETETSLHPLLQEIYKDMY
# How it was run: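 Agonist-mode qHTS; reporter cells, 5 hrs 37 C pre-incubation; compound titration, 18 hrs 37 C; CCF4 dye, 2 hrs RT; fluorescence read. EC50/efficacy via Hill fit.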
# [19] = biological target: Nuclear receptor ROR-gamma (Homo sapiens) (UniProt P51449); assay: qHTS assay for small molecule antagonists of the retinoid-related orphan receptor gamma (ROR-gamma) signaling pathway (AID 651802; active means well fitted curve in the direction sought with a large enough effect; an effect the other way counts as inactive or inconclusive; further: potency means the concentration at half of the fitted maximal effect; nearly all actives have a fitted effect of over 60% in size)
# Chain of Nuclear receptor ROR-gamma (Homo sapiens) (P51449 whole entry, looked up): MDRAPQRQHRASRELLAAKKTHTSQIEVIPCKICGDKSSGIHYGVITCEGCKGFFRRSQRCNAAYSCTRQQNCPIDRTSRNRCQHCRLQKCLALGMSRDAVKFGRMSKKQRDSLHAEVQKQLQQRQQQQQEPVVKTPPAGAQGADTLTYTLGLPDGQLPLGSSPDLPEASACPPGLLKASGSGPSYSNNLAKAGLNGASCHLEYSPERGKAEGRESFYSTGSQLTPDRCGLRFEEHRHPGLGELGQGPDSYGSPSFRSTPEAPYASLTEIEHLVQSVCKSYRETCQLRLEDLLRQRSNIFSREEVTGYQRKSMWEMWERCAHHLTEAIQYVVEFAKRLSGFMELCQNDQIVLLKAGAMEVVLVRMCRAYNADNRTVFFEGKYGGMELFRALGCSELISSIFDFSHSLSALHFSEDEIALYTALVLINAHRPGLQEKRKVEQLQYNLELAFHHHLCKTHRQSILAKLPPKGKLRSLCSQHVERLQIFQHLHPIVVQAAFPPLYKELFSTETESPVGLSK
# How it was run: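 Steps: cells dispensed; compound or DMSO transferred by pin tool; doxycycline added to induce the ROR response element-driven luciferase; plates held 16hr at 37C; ONE-Glo added and luminescence measured.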
compound,measurement,setting,value
CCN1CCN(c2ccc(Nc3cc(N(C)C(=O)Nc4c(Cl)c(OC)cc(OC)c4Cl)ncn3)cc2)CC1,Potency,[1],inactive
same,Potency,[2],inactive
same,Potency,[3],inactive
same,Potency,[4],inactive
same,Potency,[5],inactive
same,Potency,[6],inactive
N#C/C(=C\c1ccc(O)c(O)c1)C(=O)NCc1ccccc1,outcome,[7],inactive
same,outcome,[8],inactive
same,Potency,[9],inactive
same,outcome,[10],inactive
same,Potency,[1],inactive
same,Potency,[2],inactive
same,Potency,[3],inactive
same,Potency,[4],inactive
same,Potency,[5],inactive
NC(=O)c1ccc2[nH]ccc2c1,outcome,[10],inactive
same,Potency,[1],inactive
same,Potency,[2],inactive
same,Potency,[3],inactive
same,Potency,[4],inactive
same,Potency,[5],inactive
same,"activity change, negative = inhibition",[6],-19.6%
CC[C@H](C=C[C@@H](C)[C@H]1CC[C@H]2[C@@H]3CC=C4C[C@@H](O)CC[C@]4(C)[C@@H]3CC[C@]12C)C(C)C,Potency,[1],inactive
same,Potency,[2],inactive
same,Potency,[3],inactive
same,Potency,[4],inactive
same,Potency,[5],inactive
same,Potency,[6],inactive
Nc1nc(N)c2nc(CNc3ccc(C(=O)NC(CCC(=O)O)C(=O)O)cc3)cnc2n1 (centres undefined),Potency,[9],inactive
same,Potency,[11],inactive
same,outcome,[10],inactive
same,Potency,[12],0.0126 µM (active)
same,Potency,[1],inactive
same,Potency,[2],inactive
same,Potency,[3],inactive
same,Potency,[4],inactive
same,Potency,[5],inactive
same,Potency,[6],inactive
COc1ccc2c(Oc3ccc(NC(=O)c4c(C)n(CC(C)(C)O)n(-c5ccccc5)c4=O)cc3F)ccnc2c1,Potency,[1],inactive
same,Potency,[2],inactive
same,Potency,[3],inactive
same,Potency,[4],inactive
same,Potency,[5],inactive
same,"activity change, negative = inhibition",[6],-8.07%
O=S(=O)(O)CCSSCCS(=O)(=O)O,Potency,[1],inactive
same,Potency,[2],inactive
same,Potency,[3],inactive
same,Potency,[4],inactive
same,Potency,[5],inactive
same,Potency,[6],inactive
COc1cccc(-c2cc(=O)c3ccccc3o2)c1N,outcome,[7],inactive
same,outcome,[10],inactive
same,Potency,[1],inactive
same,Potency,[2],inactive
same,Potency,[3],inactive
same,Potency,[4],inactive
same,Potency,[5],inactive
same,Potency,[6],inactive
c1ccc(CNc2nc(NCc3ccccc3)c3ccccc3n2)cc1,Potency,[1],19.3 µM (active)
same,Potency,[2],24.3 µM (active)
same,Potency,[3],24.3 µM (active)
same,Potency,[4],3.85 µM (active)
same,Potency,[6],22.4 µM (active)
C=C/C(C)=C/C/C=C(\C)CCC=C(C)C,Potency,[1],inactive
same,Potency,[2],inactive
same,Potency,[3],inactive
same,Potency,[4],inactive
same,Potency,[13],inactive
Cc1nc(C(=O)NCC(=O)O)c(O)c2ccc(Oc3ccccc3)cc12,Potency,[1],inactive
same,Potency,[2],inactive
same,Potency,[3],inactive
same,Potency,[4],inactive
same,"activity change, negative = inhibition",[6],-9.8%
CN1CCN(Cc2ccc(NC(=O)Nc3ccc(Oc4cc(NC(=O)C5CC5)ncn4)cc3)cc2C(F)(F)F)CC1,Potency,[1],2.43 µM (active)
same,Potency,[2],1.53 µM (active)
same,Potency,[3],0.968 µM (active)
same,Potency,[4],1.72 µM (active)
same,Potency,[6],1 µM (active)
Oc1ccccc1O,Potency,[14],inactive
same,outcome,[7],inactive
same,Potency,[15],12.6 µM (active)
same,Potency,[16],7.94 µM (active)
same,Potency,[17],15.8 µM (active)
same,outcome,[8],inactive
same,Potency,[9],inactive
same,Potency,[11],79.4 µM (active)
same,outcome,[10],inactive
same,Potency,[18],inactive
same,Potency,[19],5.96 µM (active)
same,Potency,[1],inactive
same,Potency,[2],inactive
same,Potency,[3],inactive
same,Potency,[4],inactive
Clc1ccc2c(N3CCN(CCCN4CCN(c5ccnc6cc(Cl)ccc56)CC4)CC3)ccnc2c1,Potency,[1],inactive
same,Potency,[2],inactive
same,Potency,[3],inactive
same,Potency,[4],inactive
same,"activity change, negative = inhibition",[6],-11.2%
COC[C@H](NC(=O)c1cnc(C)s1)C(=O)N[C@@H](COC)C(=O)N[C@@H](Cc1ccccc1)C(=O)[C@@]1(C)CO1,Potency,[1],0.273 µM (active)
same,Potency,[2],0.685 µM (active)
same,Potency,[3],0.685 µM (active)
same,Potency,[4],0.769 µM (active)
same,"activity change, negative = inhibition",[6],-97.7%
O=C1c2ccccc2-[n+]2ccc3c([nH]c4ccccc43)c21,Potency,[1],4.85 µM (active)
same,Potency,[2],4.32 µM (active)
same,Potency,[3],6.11 µM (active)
same,Potency,[4],3.06 µM (active)
same,Potency,[6],1.26 µM (active)
O=C(Nc1cccc(Nc2ncc(Br)c(NCCc3cnc[nH]3)n2)c1)N1CCCC1,Potency,[1],inactive
same,Potency,[2],21.7 µM (active)
same,Potency,[3],27.3 µM (active)
same,Potency,[4],inactive
same,"activity change, negative = inhibition",[6],-97.2%
CC(C)C[C@H](NC(=O)[C@@H](NC(=O)c1cccc(-c2ccccc2)n1)[C@@H](C)O)B(O)O,Potency,[1],0.685 µM (active)
same,Potency,[2],0.544 µM (active)
same,Potency,[3],1.09 µM (active)
same,Potency,[4],1.09 µM (active)
same,"activity change, negative = inhibition",[6],-97.4% [at 27.1 µM]
COC1=C[C@]23CCCN2CCc2cc4c(cc2[C@@H]3[C@@H]1O)OCO4,Potency,[1],inactive
same,Potency,[2],inactive
same,Potency,[3],inactive
same,Potency,[4],inactive
CC[C@H](CC#N)OC(=O)N[C@@H](C)c1cccc(NC(=O)Nc2ccc(-c3cnco3)c(OC)c2)c1,Potency,[1],1.53 µM (active)
same,Potency,[2],0.769 µM (active)
same,Potency,[3],0.968 µM (active)
same,Potency,[4],0.769 µM (active)
same,"activity change, negative = inhibition",[6],-97.5%
CC(C)NC[C@H](O)COc1cccc2[nH]ccc12,outcome,[7],inactive
same,outcome,[8],inactive
same,Potency,[9],inactive
same,outcome,[10],inactive
same,Potency,[1],inactive
same,Potency,[2],inactive
same,Potency,[3],inactive
same,Potency,[4],inactive
Cc1ccccc1C(=O)c1ccc(Nc2ccc(Br)cc2N)cc1Cl,Potency,[1],inactive
same,Potency,[2],inactive
same,Potency,[3],inactive
same,Potency,[4],inactive
Cn1cnc(-c2cc3nccc(Oc4ccc(NC(=S)NC(=O)Cc5ccccc5)cc4F)c3s2)c1,Potency,[1],inactive
same,Potency,[2],inactive
same,Potency,[3],inactive
same,Potency,[4],inactive
same,Potency,[6],8.91 µM (active)
C=C[C@@H]1CN2CCC1C[C@H]2[C@H](O)c1ccnc2ccc(OC)cc12 (some centres undefined),Potency,[1],inactive
same,Potency,[2],inactive
same,Potency,[3],inactive
same,Potency,[4],inactive
same,"activity change, negative = inhibition",[6],-48.9%
C=C1c2cccc(O)c2C(O)=C2C(=O)[C@@]3(O)C(O)=C(C(N)=O)C(=O)[C@@H](N(C)C)[C@@H]3[C@@H](O)[C@H]12,Potency,[1],inactive
same,Potency,[2],inactive
same,Potency,[3],inactive
same,Potency,[4],inactive
same,"activity change, negative = inhibition",[6],-17.4%
O=[N+]([O-])c1ccc(Nc2ccccc2-c2ccccc2)c2nonc12,Potency,[1],inactive
same,Potency,[2],inactive
same,Potency,[3],inactive
same,Potency,[4],inactive
same,Potency,[6],7.94 µM (active)
Cc1cc(Nc2cc(NC(=O)c3c(Cl)cccc3Cl)ccn2)nc(N)n1,Potency,[1],6.11 µM (active)
same,Potency,[2],3.06 µM (active)
same,Potency,[3],3.06 µM (active)
same,Potency,[4],3.85 µM (active)
same,Potency,[6],1.41 µM (active)
